Source: the OligoGym collection

biological target: FKTN; experiment: pooled miR-30 sensor sort-seq; sequence = guide strand; settings: shRNA
Further: reference of the scale not given here.

Sequence	sensor-assay potency score (higher = more potent)
TTGCATTGTGAAGTAGAGCCAT	0.152
TAAACCTAGAGTGTGGTACTTC	0.175
ATGTCTACAAACTCAGTCCAGC	-1.47
TAAATAGTGCTTGTAGTAGTAC	-0.0376
TTGTTTAATGTTTTCGCTGCTA	0.0989
TGCATTGTGAAGTAGAGCCATG	-1.03
TCCATCAACAGTAACTTGCTGT	-0.268
TAGAGTGTGGTACTTCTTCTAC	-0.462
TGCATTGTCGATACCATCCTAG	-0.739
TACTTCTTCTACAAAGTGCATT	-0.78
TAGTACAACTGAAACAGCAGAA	0.161
ATTTTGACAAACCAGCTCCATT	-1.46
TTGACTTGTTCAAAGTTCTTAT	-0.62
TTTGCAGATATAGTGCAGGGGG	-0.241
TTTTACATCATCTTTTCCCTGG	0.348
TTTGACTTGTTCAAAGTTCTTA	0.733
TAGACAAGTTCCACTGCTCAGC	-0.942
TTTTAAACAGTTATCTACCTTT	0.405
TTCCAAGCTGTCTTCTACCTTC	-0.104

biological target: FLG; experiment: as above; settings: shRNA

Sequence	sensor-assay potency score (higher = more potent)
TTGATTGTTCCTCATTACGTGT	-0.377
TCTATTGTTTCTTCTTTCCAGA	-0.556
TAGAATGGCCACATAAACCTGG	0.301
TTTTGAGTCATTCTTCCTGTAT	-0.417
AATTGTAACTAACACTTCCGTG	-0.414
TTTCTCTGCTTGCACTTCTGGA	-0.359
TAGACTCATAATATGCTTGAGC	-0.577
ATTGTAACTAACACTTCCGTGC	0.359
TTGTCTGCTTGCACTTCTGGAT	-0.517
TTTGTCTGCTGACACTTCTGGA	-0.531
TTTCATAATCATATACTCCTTC	0.805
TAATCTAGTATTTTCAGTCTTG	0.133
TATGAGTAGGTGAATATCCTTT	-0.066
TTCTAATAGACTATCAGTGGTG	-0.268
TTCAGAACTAGATTCATGCCTT	0.702
TTTACTTGAGTTATGATGGTTT	0.102
TTTTTTTGAATATTGCTTGAAA	-0.0278
TTGTTCTGCTTGCACTTCTGGA	-0.702
TTGTCTGCTGACACTTCTGGAT	-0.488
TAGAGTCTGACTGTACAGGTGA	0.79
TAATCTGCACTACCATAGCTGC	-1.29
